Assay results: PubChem BioAssay (EPA / NIEHS)
“And” between values parts separate entries of the source, which are not always exact repeats. Equal values may be shown once. More than one record can exist for a structure, and the calls need not agree. The source made the active and inactive calls. The calls were made as follows: active = hit-call score of the fitted dose curve at least 0.9, where 1 is the maximum; inactive = score below 0.9.

How the values were obtained:
[1] = ATG_GRE_CIS: Attagene CIS-FACTORIAL HepG2 Assay for human Glucocorticoid Response Elements (GRE) (AID 2282947); conditions: HepG2 GRE cis-reporter, Attagene multiplex mRNA; actives raise or lower the signal
In short: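 Endogenous transcription factor activity is read through cis-element reporter constructs transiently transfected into HepG2 cells. After 24 h treatment, labelled RT-PCR products are resolved by capillary electrophoresis; DMSO sets baseline for bidirectional curve fitting.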

[2] = ATG_ISRE_CIS: Attagene CIS-FACTORIAL HepG2 Assay for human Interferon Regulatory Factor 1 (IRF1) binding to an Interferon-Stimulated Response Element (ISRE) (AID 2282948); conditions: HepG2 ISRE cis-reporter (Attagene), mRNA transcription readout; actives raise or lower the signal
In short: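 Cell-based cis-reporter assay; HepG2; 24 h exposure; reporter mRNA by RT-PCR plus capillary electrophoresis fluorescence; activity in either direction scored relative to DMSO.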

[3] = ATG_M_32_CIS: Attagene CIS-FACTORIAL HepG2 Assay for M32 Transcription Factor (Internal Marker) (AID 2282949); conditions: HepG2 Attagene cis-factorial M32 reporter, mRNA; actives raise or lower the signal;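 also: background control marker of the multiplexed CIS panel rather than a real target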
In short: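 Following 24 h chemical exposure of HepG2 cells transiently expressing cis-promoter reporter constructs, reporter transcript levels were determined by RT-PCR with fluorescent labelling and capillary electrophoresis, then fitted bidirectionally against DMSO.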

[4] = ATG_M_06_CIS: Attagene CIS-FACTORIAL HepG2 Assay for M06 Transcription Factor (Internal Marker) (AID 2282950); conditions: HepG2 Attagene CIS-FACTORIAL M06 internal marker reporter; actives raise or lower the signal
In short: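 Internal background marker within multiplexed cis-reporter HepG2 system. Cells transiently transfected, dosed 24 h; reporter mRNA measured by RT-PCR, HpaI digestion and capillary electrophoresis. Bidirectional fit relative to DMSO.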

[5] = biological target: Hypoxia-inducible factor 1-alpha (Homo sapiens) (UniProt Q16665); experiment: ATG_HIF1a_CIS: Attagene CIS-FACTORIAL HepG2 Assay for human Hypoxia Inducible Factor 1 (HIF1A) (AID 2282951); conditions: HepG2 Attagene cis-factorial HIF1a reporter transcription; actives raise or lower the signal
In short: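 Cis-element reporter constructs were transiently transfected into HepG2 cells, which were treated for 24 h; reporter RNA was reverse-transcribed, amplified, labelled and resolved by capillary electrophoresis.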

[6] = biological target: Hepatocyte nuclear factor 6 (Homo sapiens) (UniProt Q9UBC0); experiment: ATG_HNF6_CIS: Attagene CIS-FACTORIAL HepG2 Assay for human Hepatocyte Nuclear Factor 6 (HNF6) (AID 2282952); conditions: HepG2 Attagene cis-factorial HNF6 reporter transcription; actives raise or lower the signal
In short: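 HepG2 cells transiently transfected with cis-element-driven multiple reporter transcription units, dosed 24 h; reporter mRNA quantified by RT-PCR, FAM primer extension, HpaI digestion and capillary electrophoresis; bidirectional fit versus DMSO baseline.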

[7] = biological target: Heat shock factor protein 1 (Homo sapiens) (UniProt Q00613); experiment: ATG_HSE_CIS: Attagene CIS-FACTORIAL HepG2 Assay for human Heat Shock Transcription Factor 1 (HSE) (AID 2282953); conditions: HepG2 HSE cis-reporter, Attagene RNA transcription; actives raise or lower the signal
In short: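 HepG2 cells transfected with cis-promoter reporter units sensing endogenous transcription factor activity; reporter mRNA quantified 24 h post-dose by RT-PCR and capillary electrophoresis of 6-FAM-labelled products. Bidirectional fitting against DMSO.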

[8] = ATG_MRE_CIS: Attagene CIS-FACTORIAL HepG2 Assay for human Metal Responsive Element (MRE) (AID 2282954); conditions: HepG2 MRE cis-reporter transcription, Attagene multiplex; actives raise or lower the signal
In short: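 Fluorescent reporter fragments separated by capillary electrophoresis give mRNA induction for the MRE unit after 24 h treatment of transfected HepG2 cells. Endogenous transcription-factor activity is read; DMSO serves as negative control and baseline.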

[9] = ATG_PBREM_CIS: Attagene CIS-FACTORIAL HepG2 Assay for human Phenobarbital-responsive Enhancer Module (PBREM) (AID 2282955); conditions: HepG2 PBREM cis-reporter, Attagene multiplexed transcription; actives raise or lower the signal
In short: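 Multiplexed cis-reporter readout in human hepatoma HepG2 cells; PBREM-regulated transcript quantified after 24 h exposure by fluorescent RT-PCR fragment analysis. Signal changes up or down fitted relative to DMSO.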

[10] = biological target: Paired box protein Pax-6 (Homo sapiens) (UniProt P26367); experiment: ATG_Pax6_CIS: Attagene CIS-FACTORIAL HepG2 Assay for human Paired Box 6 (PAX6) (AID 2282956); conditions: HepG2 CIS-FACTORIAL PAX6 reporter transcription, RNA readout; actives raise or lower the signal
In short: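 Multiplexed cis-reporter HepG2 system; 24 h treatment; reporter mRNA read by RT-PCR/CE fluorescence; bidirectional fit vs DMSO.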

[11] = ATG_PXRE_CIS: Attagene CIS-FACTORIAL HepG2 Assay for human Pregnane X Receptor Element (PXRE) (AID 2282957); conditions: HepG2 Attagene CIS-FACTORIAL PXRE reporter, mRNA; actives raise or lower the signal
In short: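 HepG2 cells transiently transfected with cis-regulated multiple reporter transcription units; endogenous factor activity measured as reporter mRNA 24 h after dosing. RT-PCR, fluorescent primer extension, HpaI digestion, capillary electrophoresis; bidirectional fit versus DMSO baseline.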

[12] = ATG_RORE_CIS: Attagene CIS-FACTORIAL HepG2 Assay for human RAR-related Orphan Receptor Element (RORE) (AID 2282959); conditions: HepG2 Attagene cis-factorial RORE reporter, mRNA; actives raise or lower the signal
In short: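 Transfect HepG2 with MRTUs; treat 24 h; extract RNA; RT with oligo(dT); PCR with reporter-specific primers; 6-FAM primer extension; HpaI digest 2 h at 37 C; capillary electrophoresis. Fit vs DMSO, bidirectional.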

[13] = ATG_Sox_CIS: Attagene CIS-FACTORIAL HepG2 Assay for human SRY-box transcription factor (SOX) (AID 2282960); conditions: HepG2 Attagene cis-factorial SOX reporter, mRNA; actives raise or lower the signal
In short: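 Fluorescence-labelled cDNA fragments from reporter transcripts, sized by CE, give the signal. Cells: HepG2, transiently transfected with cis-regulated reporter units. Exposure 24 h; DMSO negative control; bidirectional curve fitting.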

[14] = biological target: Transcription factor Sp1 (Homo sapiens) (UniProt P08047); experiment: ATG_Sp1_CIS: Attagene CIS-FACTORIAL HepG2 Assay for human Specificity Protein 1 (Sp1) (AID 2282961); conditions: HepG2 Sp1 cis-reporter transcription, actives raise or lower the signal
In short: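 Chemicals are dosed onto HepG2 cells transfected with multiple cis-promoter reporter constructs, and after 24 h reporter RNA is reverse-transcribed, PCR-amplified and resolved by capillary electrophoresis for fluorescence quantitation; activity is scored up or down against DMSO.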

[15] = ATG_SREBP_CIS: Attagene CIS-FACTORIAL HepG2 Assay for human Sterol Regulatory Element Binding (SREBP) (AID 2282962); conditions: HepG2 Attagene cis-factorial SREBP reporter, mRNA; actives raise or lower the signal
In short: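 mRNA induction of transfected cis-promoter reporters in HepG2 cells, 24 h post-dose. Detection: RT-PCR with 6-FAM-labelled products, HpaI digest, capillary electrophoresis. DMSO served as negative control and baseline.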

[16] = biological target: Signal transducer and activator of transcription 3 (Homo sapiens) (UniProt P40763); experiment: ATG_STAT3_CIS: Attagene CIS-FACTORIAL HepG2 Assay for human Signal Transducer and Activator of Transcription 3 (STAT3) (AID 2282963); conditions: HepG2, Attagene cis-factorial STAT3 reporter transcription; actives raise or lower the signal
In short: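 Values derive from bidirectional fits relative to DMSO of reporter mRNA levels, measured by RT-PCR with capillary electrophoresis, in HepG2 cells carrying transiently transfected cis-regulated reporter units and exposed 24 h.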

[17] = ATG_TA_CIS: Attagene CIS-FACTORIAL HepG2 Assay for human TA Basal Promoter (AID 2282964); conditions: HepG2 Attagene CIS-factorial TA basal promoter reporter; actives raise or lower the signal
In short: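 HepG2 cells transiently transfected with multiple reporter units under cis promoter elements, reporting endogenous transcription factor activity; this endpoint tracks the TA basal promoter as background control. Reporter mRNA after 24 h dosing measured by RT-PCR/capillary electrophoresis; bidirectional fits versus DMSO.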

[18] = ATG_TCF_b_cat_CIS: Attagene CIS-FACTORIAL HepG2 Assay for human T-Cell-Factor with beta-catenin (TCF/b-cat) (AID 2282965); conditions: HepG2 TCF/beta-catenin cis-reporter transcription, actives raise or lower the signal
In short: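 HepG2, transient MRTU transfection, cis-element-driven reporters (endogenous TFs). 24 h compound exposure. Readout: reporter mRNA by RT-PCR + 6-FAM primer extension, HpaI digest, capillary electrophoresis. Gain/loss fit vs DMSO baseline.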

[19] = ATG_TAL_CIS: Attagene CIS-FACTORIAL HepG2 Assay for human TAL Basal Promoter (AID 2282966); conditions: HepG2 Attagene cis-factorial TAL promoter reporter; actives raise or lower the signal;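 also: background control endpoint measuring basal TAL promoter reporter mRNA not a specific factor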
In short: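 HepG2 cells were transiently transfected with promoter-driven multiplexed reporter units and dosed for 24 h. Reporter mRNA was measured by RT-PCR with capillary electrophoresis fluorescence; bidirectional fits used DMSO as baseline, serving as a background control.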

[20] = ATG_PPRE_CIS: Attagene CIS-FACTORIAL HepG2 Assay for human Peroxisome Proliferator-activated Response Element (PPRE) (AID 2282958); conditions: HepG2 PPRE cis-element reporter, Attagene transcription factor profiling; actives raise or lower the signal
In short: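 DMSO served as negative control and baseline for bidirectional curve fitting. Signal came from PPRE-regulated reporter mRNA in HepG2 cells, measured 24 h post-dosing by RT-PCR, 6-FAM primer extension and capillary electrophoresis.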

Measured: AC50

Sequence of Signal transducer and activator of transcription 3 (Homo sapiens) (P40763 whole entry, looked up): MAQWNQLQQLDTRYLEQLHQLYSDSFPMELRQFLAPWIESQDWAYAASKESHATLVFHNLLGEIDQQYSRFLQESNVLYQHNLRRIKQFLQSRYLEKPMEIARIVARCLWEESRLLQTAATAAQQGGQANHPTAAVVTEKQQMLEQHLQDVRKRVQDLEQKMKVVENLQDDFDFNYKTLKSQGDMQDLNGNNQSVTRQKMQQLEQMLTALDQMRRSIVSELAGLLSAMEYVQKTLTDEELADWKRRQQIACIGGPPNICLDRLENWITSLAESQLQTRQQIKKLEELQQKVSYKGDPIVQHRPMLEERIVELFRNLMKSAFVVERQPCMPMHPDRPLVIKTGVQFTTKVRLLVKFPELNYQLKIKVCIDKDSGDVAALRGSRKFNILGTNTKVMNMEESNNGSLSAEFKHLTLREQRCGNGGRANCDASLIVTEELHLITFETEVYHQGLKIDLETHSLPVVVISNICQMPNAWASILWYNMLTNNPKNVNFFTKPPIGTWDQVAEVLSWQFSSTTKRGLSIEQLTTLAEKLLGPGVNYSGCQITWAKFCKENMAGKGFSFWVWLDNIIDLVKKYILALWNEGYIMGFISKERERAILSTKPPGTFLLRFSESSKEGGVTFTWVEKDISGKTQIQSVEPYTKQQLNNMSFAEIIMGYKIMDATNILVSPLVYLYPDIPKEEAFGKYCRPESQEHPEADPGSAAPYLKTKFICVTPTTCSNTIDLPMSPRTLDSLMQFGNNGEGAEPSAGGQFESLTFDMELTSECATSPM
Sequence of Paired box protein Pax-6 (Homo sapiens) (P26367 whole entry, looked up): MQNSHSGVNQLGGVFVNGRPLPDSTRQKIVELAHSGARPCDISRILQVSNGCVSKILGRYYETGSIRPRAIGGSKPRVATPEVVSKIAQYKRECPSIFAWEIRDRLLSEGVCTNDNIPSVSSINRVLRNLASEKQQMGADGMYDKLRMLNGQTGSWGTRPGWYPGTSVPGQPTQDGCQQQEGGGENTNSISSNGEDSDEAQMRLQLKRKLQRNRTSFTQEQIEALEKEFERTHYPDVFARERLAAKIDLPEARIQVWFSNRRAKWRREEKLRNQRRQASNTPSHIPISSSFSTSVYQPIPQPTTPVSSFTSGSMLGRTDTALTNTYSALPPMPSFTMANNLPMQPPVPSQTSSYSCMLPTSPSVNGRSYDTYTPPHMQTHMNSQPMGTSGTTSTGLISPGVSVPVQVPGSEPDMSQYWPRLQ
Sequence of Hypoxia-inducible factor 1-alpha (Homo sapiens) (Q16665 whole entry, looked up): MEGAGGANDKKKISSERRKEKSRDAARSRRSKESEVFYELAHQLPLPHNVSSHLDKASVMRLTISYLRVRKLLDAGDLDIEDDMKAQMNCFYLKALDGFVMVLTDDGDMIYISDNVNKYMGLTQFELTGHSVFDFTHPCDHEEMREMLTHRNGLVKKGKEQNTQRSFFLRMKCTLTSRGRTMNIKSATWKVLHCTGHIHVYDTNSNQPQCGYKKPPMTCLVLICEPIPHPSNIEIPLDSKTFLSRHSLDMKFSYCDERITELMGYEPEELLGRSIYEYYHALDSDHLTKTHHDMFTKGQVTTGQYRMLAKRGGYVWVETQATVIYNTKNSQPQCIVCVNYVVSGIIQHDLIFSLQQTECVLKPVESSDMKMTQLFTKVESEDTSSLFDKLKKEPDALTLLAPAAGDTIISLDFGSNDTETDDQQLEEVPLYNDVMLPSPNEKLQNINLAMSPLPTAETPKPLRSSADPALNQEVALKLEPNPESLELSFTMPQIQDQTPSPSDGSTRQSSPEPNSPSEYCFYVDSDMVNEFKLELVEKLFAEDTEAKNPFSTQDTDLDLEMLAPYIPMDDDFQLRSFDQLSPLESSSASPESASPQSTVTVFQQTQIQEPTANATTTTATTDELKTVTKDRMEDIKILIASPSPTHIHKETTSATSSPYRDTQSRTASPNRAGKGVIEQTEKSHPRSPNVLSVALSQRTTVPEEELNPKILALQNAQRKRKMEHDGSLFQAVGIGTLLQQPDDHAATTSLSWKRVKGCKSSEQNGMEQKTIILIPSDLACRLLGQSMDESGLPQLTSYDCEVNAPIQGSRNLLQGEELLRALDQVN
Sequence of Heat shock factor protein 1 (Homo sapiens) (Q00613 whole entry, looked up): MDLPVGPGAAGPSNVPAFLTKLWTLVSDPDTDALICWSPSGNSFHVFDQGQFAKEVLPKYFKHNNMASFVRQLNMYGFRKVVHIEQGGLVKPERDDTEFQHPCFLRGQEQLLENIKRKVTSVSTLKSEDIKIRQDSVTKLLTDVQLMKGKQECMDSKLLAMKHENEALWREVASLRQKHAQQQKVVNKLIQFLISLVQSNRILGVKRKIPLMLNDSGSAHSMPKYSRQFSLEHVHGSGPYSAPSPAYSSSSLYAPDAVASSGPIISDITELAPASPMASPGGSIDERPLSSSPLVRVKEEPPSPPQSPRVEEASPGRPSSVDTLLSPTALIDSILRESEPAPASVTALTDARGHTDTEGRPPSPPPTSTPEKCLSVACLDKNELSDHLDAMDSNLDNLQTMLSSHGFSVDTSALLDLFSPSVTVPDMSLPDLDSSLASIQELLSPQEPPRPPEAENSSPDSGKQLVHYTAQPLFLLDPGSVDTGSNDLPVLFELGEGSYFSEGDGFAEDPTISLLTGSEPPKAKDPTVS
Sequence of Hepatocyte nuclear factor 6 (Homo sapiens) (Q9UBC0 whole entry, looked up): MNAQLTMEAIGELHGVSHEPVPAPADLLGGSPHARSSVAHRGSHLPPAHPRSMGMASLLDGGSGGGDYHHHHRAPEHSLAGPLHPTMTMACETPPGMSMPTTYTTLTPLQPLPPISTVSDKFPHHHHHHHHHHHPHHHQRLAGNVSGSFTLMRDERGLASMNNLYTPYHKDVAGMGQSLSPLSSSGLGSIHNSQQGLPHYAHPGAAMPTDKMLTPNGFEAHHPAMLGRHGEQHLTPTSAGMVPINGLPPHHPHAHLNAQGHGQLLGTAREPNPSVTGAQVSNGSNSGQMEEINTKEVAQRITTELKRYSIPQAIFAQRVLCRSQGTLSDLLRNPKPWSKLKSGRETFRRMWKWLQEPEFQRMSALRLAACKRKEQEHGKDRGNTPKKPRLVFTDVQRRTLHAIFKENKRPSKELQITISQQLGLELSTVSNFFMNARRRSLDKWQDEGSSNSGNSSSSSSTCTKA
Sequence of Transcription factor Sp1 (Homo sapiens) (P08047 whole entry, looked up): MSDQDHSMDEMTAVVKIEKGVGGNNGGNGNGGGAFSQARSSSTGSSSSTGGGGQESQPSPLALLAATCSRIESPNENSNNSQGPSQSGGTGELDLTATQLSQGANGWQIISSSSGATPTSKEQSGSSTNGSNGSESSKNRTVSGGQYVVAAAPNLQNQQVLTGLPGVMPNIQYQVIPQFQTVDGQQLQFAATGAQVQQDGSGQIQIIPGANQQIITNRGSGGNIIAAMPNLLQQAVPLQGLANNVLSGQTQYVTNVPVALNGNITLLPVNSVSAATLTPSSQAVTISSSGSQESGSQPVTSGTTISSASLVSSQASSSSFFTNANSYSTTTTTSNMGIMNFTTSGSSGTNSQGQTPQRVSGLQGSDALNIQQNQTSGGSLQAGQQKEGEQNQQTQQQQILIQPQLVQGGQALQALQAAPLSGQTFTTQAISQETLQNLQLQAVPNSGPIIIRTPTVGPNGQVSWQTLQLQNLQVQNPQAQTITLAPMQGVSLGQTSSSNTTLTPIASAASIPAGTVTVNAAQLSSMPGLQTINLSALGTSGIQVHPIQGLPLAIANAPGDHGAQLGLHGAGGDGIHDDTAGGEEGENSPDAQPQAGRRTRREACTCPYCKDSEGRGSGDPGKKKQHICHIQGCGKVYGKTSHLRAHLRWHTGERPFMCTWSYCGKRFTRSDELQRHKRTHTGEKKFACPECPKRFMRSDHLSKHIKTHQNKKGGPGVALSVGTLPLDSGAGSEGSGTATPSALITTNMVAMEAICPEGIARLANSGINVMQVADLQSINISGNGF

Cc1cccc(N)c1N
active: [5] 2.66 µM | [8] 106 µM | [10] 106 µM | [12] 106 µM | [18] 190 µM
not listed: [20]
inactive: all other assays above

CC(C)(C)C(O)(CCc1ccc(Cl)cc1)Cn1cncn1 (configuration not stated)
active: [8] 100 µM | [11] 2.45 µM | [15] 1.79 µM
inactive: all other assays above

ClC1=C(Cl)C2(Cl)C3C(Cl)C=CC3C1(Cl)C2(Cl)Cl (configuration not stated)
active: [8] 127 µM | [10] 139 µM | [11] 7.47 µM | [14] 168 µM
not listed: [4] | [17]
inactive: all other assays above

Cc1cc(N=Nc2ccccc2C)ccc1N
active: [5] 24.7 µM | [7] 53.8 µM | [8] 27.9 µM | [9] 33.4 µM | [10] 22.4 µM | [11] 13.9 µM | [20] 26.4 µM | [12] 23 µM
not listed: [17]
inactive: all other assays above

N#CC(Br)Br
not listed: [4]
inactive: all other assays above

OCCCl
not listed: [17]
inactive: all other assays above

CCOC(=O)[C@]1(c2ccccc2)Oc2ccccc2[C@@H]1N
inactive: [16] | [18]
active: [1] 52.6 µM | [2] 33 µM | [3] 52.7 µM | [5] 1.78 µM | [6] 43.3 µM | [7] 61.8 µM | [8] 33 µM | [9] 9.64 µM | [10] 37.6 µM | [11] 9.53 µM | [20] 13.8 µM | [12] 33 µM | [13] 50.3 µM | [14] 49.6 µM | [15] 12.3 µM | [17] 33 µM | [19] 61.8 µM

ClCCOCCCl
not listed: [9]
inactive: all other assays above

C[C@]12C=CC3=C4CCC(=O)C=C4CC[C@H]3[C@@H]1CC[C@@H]2O
inactive: [2] | [3] | [5] | [6] | [7] | [8] | [9] | [10] | [11] | [20] | [12] | [13] | [14] | [15] | [16] | [17] | [18] | [19]
active: [2] 59.8 µM [middle of 4 runs] | [8] 100 µM and 44.5 µM and 52.5 µM | [10] 34.2 µM | [11] 40.2 µM and 57.3 µM | [20] 26.8 µM | [12] 20.1 µM | [14] 8.08 µM | [15] 4.15 µM | [18] 47.7 µM and 33.4 µM and 19.4 µM

Nc1ccc(Oc2ccc(N)cc2)cc1
not listed: [4]
inactive: all other assays above

CCC(C)c1ccc(O)cc1 (configuration not stated)
active: [8] 82.1 µM | [11] 26.5 µM | [15] 163 µM
not listed: [17] | [20]
inactive: all other assays above

Oc1ccccc1Cl
not listed: [4] | [12] | [17]
inactive: all other assays above

[O-][Cl+]O
not listed: [4] | [9]
inactive: all other assays above

COP(=S)(OC)SCN1C(=O)c2ccccc2C1=O
active: [11] 26.8 µM
not listed: [1] | [9] | [12] | [17]
inactive: all other assays above
